Measured values published in PubChem BioAssay (NCATS).
Inconclusive results are not listed. Where a call stands in place of a potency, no number is given. Active and inactive are the calls of the source. Calls come from the whole dose curve; as a rule, active = well fitted curve in the direction sought with a large enough effect; inconclusive = small, poorly fitted or top-dose-only effect, or another doubt; inactive = no such curve, though single readings can be large; an effect the other way counts as inactive or inconclusive.

Experiments:
[1] = molecular target: Luciferin 4-monooxygenase (Photinus pyralis) (UniProt P08659); assay: Firefly luciferase counterscreen qHTS: Assay Interference Panel against the NCATS CANVASS Library (AID 1347363); note: potency is the fitted concentration of half-maximal effect
Sequence of Luciferin 4-monooxygenase (Photinus pyralis) (P08659 whole entry, looked up): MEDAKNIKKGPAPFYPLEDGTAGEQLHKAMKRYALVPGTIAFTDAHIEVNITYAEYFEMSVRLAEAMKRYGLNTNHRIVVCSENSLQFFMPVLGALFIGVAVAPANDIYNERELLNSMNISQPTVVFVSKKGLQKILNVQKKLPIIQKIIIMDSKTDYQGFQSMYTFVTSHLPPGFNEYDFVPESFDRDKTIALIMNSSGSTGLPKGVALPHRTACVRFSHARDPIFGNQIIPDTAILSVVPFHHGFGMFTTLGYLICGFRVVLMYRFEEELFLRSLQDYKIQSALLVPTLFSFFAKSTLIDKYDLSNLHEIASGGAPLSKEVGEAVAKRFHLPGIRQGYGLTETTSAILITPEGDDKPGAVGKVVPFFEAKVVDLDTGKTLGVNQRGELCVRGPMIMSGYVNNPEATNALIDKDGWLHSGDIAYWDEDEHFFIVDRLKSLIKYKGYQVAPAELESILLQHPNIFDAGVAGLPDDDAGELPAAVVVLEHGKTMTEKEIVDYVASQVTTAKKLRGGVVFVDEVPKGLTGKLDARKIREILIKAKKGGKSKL
Procedure, shortened: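 Purified P. pyralis luciferase was added to compounds (11-point series) preincubated 15 min at room temperature with substrate containing 0.013 mM D-luciferin and 0.013 mM ATP; luminescence was read after 5 min.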

[2] = KB-8-5-11 Cancer Cell Toxicity qHTS against the NCATS CANVASS Library (AID 1347364); note: series mostly up to about 46 µM; nearly all actives have a fitted effect of over 75% in size
Procedure, shortened: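 Terse: KB-8-5-11, 500 cells/well, 72 hr, 37C/5% CO2, 11-pt titration, CellTiter-Glo readout; confirmatory runs ± 1uM tariquidar in medium.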

[3] = KB-3-1 Cancer Cell Toxicity qHTS against the NCATS CANVASS Library (AID 1347366); conditions: outcome: dose series up to 46.1 µM; note: nearly all actives have a fitted effect of over 75% in size
Procedure, shortened: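 Seed KB-3-1 cells at 500/well in DMEM with 10% FBS, add compounds, incubate 72 hr at 37C and 5% CO2, then add CellTiter-Glo and read luminescence after 10 minutes.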

[4] = qHTS for ATAD5 Agonist screened against the NCATS CANVASS Library (AID 1347367);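 note: luciferase reporter driven by ATAD5 which rises upon DNA damage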
Procedure, shortened: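 Step one plated reporter cells and let them acclimate 5hr. Step two pinned compounds with MMS as positive and 0.46% DMSO as negative control. After 16hr incubation, fluorescence viability then luminescence were read.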

[5] = MCF7 Cancer Cell Toxicity qHTS against the NCATS CANVASS Library (AID 1347369); conditions: outcome: dose series up to 46 µM
Procedure, shortened: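 Cytotoxicity is measured by ATP content: MCF7 cells at 500 per well receive an 11-point compound series and, after 72 hr at 37C, are lysed with CellTiterGlo for luminescence.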

[6] = molecular target: Nuclear receptor subfamily 1 group I member 3 (Homo sapiens) (UniProt Q14994); assay: qHTS for Constitutive Androstane Receptor (CAR) Antagonist screened against the NCATS CANVASS Library (AID 1347372);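 note: cells stimulated with 50 nM CITCO agonist so inhibition reflects antagonism; luciferase from CYP2B6 promoter reporter driven by hCAR in HepG2 cells; series mostly up to about 46 µM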
Sequence of Nuclear receptor subfamily 1 group I member 3 (Homo sapiens) (Q14994 whole entry, looked up): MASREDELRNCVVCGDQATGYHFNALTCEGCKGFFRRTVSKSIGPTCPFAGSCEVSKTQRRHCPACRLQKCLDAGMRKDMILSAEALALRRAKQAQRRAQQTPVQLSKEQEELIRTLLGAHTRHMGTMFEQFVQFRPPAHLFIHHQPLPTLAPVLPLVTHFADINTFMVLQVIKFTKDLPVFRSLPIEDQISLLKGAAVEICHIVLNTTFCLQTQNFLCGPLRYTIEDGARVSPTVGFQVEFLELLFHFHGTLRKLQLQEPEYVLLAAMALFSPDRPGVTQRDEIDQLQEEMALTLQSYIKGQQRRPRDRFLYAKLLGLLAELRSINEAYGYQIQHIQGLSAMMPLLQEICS
Procedure, shortened: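 Cells were seeded and left 4hr to attach, then received compound at 11 concentrations and 50 nM CITCO. Following 24hr incubation, fluorescence viability and luciferase luminescence were read sequentially.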

[7] = molecular target: Nuclear receptor subfamily 1 group I member 3 (Homo sapiens) (UniProt Q14994); assay: qHTS for Constitutive Androstane Receptor (CAR) Agonist screened against the NCATS CANVASS Library (AID 1347373);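 note: every well also contained 1.5 µM PK11195 alongside the test compound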; note: potency is the fitted concentration of half-maximal effect
Procedure, shortened: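 Cells were plated and allowed to attach for 4hr, then dosed with compound in an 11-point series alongside 1.5uM PK11195. After 24hr at 37C, viability was measured fluorometrically and CAR-driven CYP2B6 reporter luminescence was recorded.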

[8] = qHTS for Hypoxia signaling pathway (HIF-1) antagonists against the NCATS CANVASS Library (AID 1347374);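 note: HRE-bla ME-180 cells stimulated with cobalt chloride to stabilize HIF-1alpha; series mostly up to about 38 µM; nearly all actives have a fitted effect of over 60% in size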
Procedure, shortened: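 Antagonism scored as loss of CoCl2-driven (60 uM stock added) HRE beta-lactamase signal, read by CCF4 FRET at 460/530 nm. Compounds were tested in an 11-point series on ME-180 reporter cells for 17 hrs at 37C, with parallel CellTiter-Glo cytotoxicity.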

[9] = qHTS for Hypoxia signaling pathway (HIF-1) agonists against the NCATS CANVASS Library (AID 1347375)
Procedure, shortened: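 Cells plated and rested 5 h, compounds pinned in DMSO across 11 concentrations, incubated 17 h at 37C, loaded with CCF4-AM for 2 h, fluorescence read at 460 and 530 nm, then CellTiter-Glo luminescence measured for viability and normalization.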

[10] = 10-beta competent E. coli microbial cell viability qHTS against the NCATS CANVASS Library (AID 1347376); note: series mostly up to about 46 µM
Procedure, shortened: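 Bacterial suspension diluted to 0.2 OD was dosed with compounds, 11-point series, then held overnight at 37C. BacTiter-Glo reagent was added, and after 20 min at room temperature ATP-dependent luminescence was measured.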

[11] = DH5-alpha competent E. coli microbial cell viability qHTS against the NCATS CANVASS Library (AID 1347377); conditions: outcome: dose series up to 91.4 µM unless noted
Procedure, shortened: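 Bacteria were dispensed at 0.2 OD, then compounds were pin-transferred. Plates were incubated overnight at 37C, after which BacTiter-Glo was added and luminescence measured 20 min later.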

[12] = qHTS for H2AX Agonists against the NCATS CANVASS Library (AID 1347378);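 note: phospho-H2AX S139 level in CHO-K1 lysates by TR-FRET emission ratio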
Procedure, shortened: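 Following overnight seeding, CHO-K1 cells are incubated with a concentration series of compound for 3 hr at 37C (final DMSO 0.76%). Cells are then lysed, detection antibodies added, and emission ratio 665/620 nm recorded after 24 hr at room temperature.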

[13] = qHTS for Antimalaria activity screened against the NCATS CANVASS Library (AID 1347380); note: nearly all actives have a fitted effect of over 40% in size; note: potency is the fitted concentration of half-maximal effect
Procedure, shortened: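 Compounds are titrated over 11 concentrations onto Dd2 parasite cultures (0.3% parasitemia, 2.5% hematocrit). Growth over 72 h at 37C in low oxygen is measured as SYBR Green DNA fluorescence after lysis.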

[14] = Inflammasome Signaling qHTS Counterscreen: IL-1-beta AlphaLISA counterscreen against the NCATS CANVASS Library (AID 1347381);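 note: cell-free check with purified IL-1β in medium and no THP-1 cells; series mostly up to about 57 µM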
Procedure, shortened: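 Purified IL-1-beta (4 pg/well) + compound, 11-pt conc. series; acceptor beads 6 ug/mL + biotin-Ab 0.6 nM final, 1 h RT; SA-donor 24 ug/ml final, 30 min dark RT; read ex 680/em 615.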

[15] = Cytotoxicity qHTS for assessment of Hepg2 cells membrane integrity screened against the NCATS CANVASS Library (AID 1347387)
Procedure, shortened: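 Cells were seeded at 2000 per well and left overnight to attach. Compounds were pin-transferred to give 0.59 nM - 46 uM in an 11-point series and incubated 5 hr at 37C. CytoTox-ONE reagent was added and, after 10 min at room temperature, fluorescence (ex 560, em 590 nm) was read.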

[16] = SDT Cancer Cell Toxicity qHTS against the NCATS CANVASS Library (AID 1347365);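 note: SDT canine glioma cells 500 per well in 1536 well plates; series mostly up to about 46 µM; nearly all actives have a fitted effect of over 60% in size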
Procedure, shortened: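 Cytotoxicity is measured from cellular ATP: compounds in an 11-point concentration series are pinned onto SDT cells, incubated 72 hr at 37C, then CellTiterGlo is added and luminescence read.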

[17] = G06 Cancer Cell Toxicity qHTS against the NCATS CANVASS Library (AID 1347368); conditions: outcome: dose series up to 46.1 µM; note: nearly all actives have a fitted effect of over 60% in size
Procedure, shortened: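 Cells were plated at 500 per well, then compounds were added over an 11-point range. After 72 hr at 37C, CellTiterGlo was added and luminescence measured as ATP content.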

[18] = qHTS for ATAD5 Antagonist screened against the NCATS CANVASS Library (AID 1347370);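 note: HEK293T cells carrying an ATAD5 luciferase reporter co-treated with 10 µM 5-fluorouridine; series mostly up to about 46 µM; nearly all actives have a fitted effect of over 65% in size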
Procedure, shortened: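 Compounds (11-point) co-dosed with 10 µM 5-FUrd for 16 h at 37 °C onto HEK293T-ATAD5 luciferase reporter cells. Viability measured by CellTiter-Fluor fluorescence, then ATAD5 reporter signal by luminescence.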

[19] = J3T Cancer Cell Toxicity qHTS against the NCATS CANVASS Library (AID 1347371); conditions: outcome: dose series up to 46.1 µM
Procedure, shortened: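 Luminescence from CellTiterGlo, reporting cellular ATP, serves as the viability measure after 72 hr compound treatment of J3T canine glioma cells seeded at 500 cells/well.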

[20] = qHTS for Inflammasome Signaling Inhibitors: IL-1-beta AlphaLISA screen against the NCATS CANVASS Library (AID 1347379); conditions: outcome: dose series up to 57.5 µM;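 note: human THP-1 cells primed with LPS then triggered with ATP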
Procedure, shortened: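 Secreted IL-1B from human THP-1 cells quantified by AlphaLISA 16 hr after compound addition (final up to 57.5 uM). A 1 hr compound pretreatment preceded inflammasome activation with 250 ng/mL LPS plus 1.25 mM ATP (final).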

CC(=O)O[C@H]1C[C@@]2(C)[C@@H](CC[C@H]3[C@@]4(C)C=CC(=O)[C@@H](C)[C@@H]4[C@H](OC(C)=O)C(=O)[C@@]32C)/C1=C(\CCC=C(C)C)C(=O)O
Potency [1]: inactive
outcome [2]: inactive
outcome [3]: inactive
outcome [4]: inactive
outcome [5]: inactive
outcome [6]: inactive
Potency [7]: inactive
outcome [8]: inactive
outcome [9]: inactive
outcome [10]: inactive
outcome [11]: inactive [at 46.1 µM]
outcome [12]: inactive
Potency [13]: 10.6 µM (active)
outcome [14]: inactive
outcome [15]: inactive

CC(C)c1ccc2c(c1)CCC1[C@](C)(C(=O)O)CCC[C@]21C (stereo partly drawn)
Potency [1]: inactive
outcome [2]: inactive
outcome [16]: inactive
outcome [3]: inactive
outcome [4]: inactive
outcome [17]: inactive
outcome [5]: inactive
outcome [18]: inactive
outcome [19]: inactive
outcome [6]: inactive
outcome [8]: inactive
outcome [9]: inactive
outcome [10]: inactive
outcome [11]: inactive
outcome [12]: inactive
outcome [20]: inactive
Potency [13]: inactive
outcome [14]: inactive
outcome [15]: inactive

C/C(=C\CC/C(C)=C/CC[C@]1(C)CCc2cc(O)cc(C)c2O1)CC/C=C(\C)C(=O)O
Potency [1]: inactive
outcome [2]: inactive
outcome [16]: inactive
outcome [3]: inactive
outcome [4]: inactive
outcome [17]: inactive
outcome [5]: inactive
outcome [18]: inactive
outcome [19]: inactive
outcome [6]: inactive
Potency [7]: inactive
outcome [9]: inactive
outcome [10]: inactive
outcome [12]: inactive
outcome [20]: inactive
outcome [14]: inactive
outcome [15]: inactive

O=C(/C=C/C=C/c1ccc2c(c1)OCO2)N1CCCCC1
Potency [1]: 6.8 µM (active)
outcome [16]: inactive
outcome [3]: inactive
outcome [4]: inactive
outcome [17]: inactive
outcome [5]: inactive
outcome [18]: inactive
outcome [19]: inactive
outcome [6]: inactive
Potency [7]: 4.14 µM (active)
outcome [10]: inactive
outcome [11]: inactive
outcome [12]: inactive
outcome [20]: inactive
Potency [13]: inactive
outcome [14]: inactive
outcome [15]: inactive
